Assay results reported in PubChem BioAssay AID1159580 (chemical genetic matrix, 2015).
“And” between values parts separate entries of the source, which are not always exact repeats. Identical values can stand only once. Among all 5,500 compounds or so, about 2,000 (36%) were called active. Not shown: some 18% with an inconclusive outcome. Rule as the data show it: active = normalized growth mostly below about 0.91 (no sharp cut-off); inconclusive = no clear call, values can overlap the other calls; inactive = mostly above about 0.92. The list shows a part of the results.

Experiment: chemical genetic growth profiling, strain panel (AID 1159580);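 also: tested at 20 µM; growth read once vehicle control cultures reached saturation at 30 °C; 1 = growth at the plate median or of vehicle wells; lower values mean less growth of the strain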
Settings: growth OD

Measured: normalized growth

Nc1nc(N)c2nc(CNc3ccc(C(=O)NC(CCC(=O)O)C(=O)O)cc3)cnc2n1 (stereo unspecified)
inactive: S. cerevisiae deletion strains, locus YKL009W, strain mrt4, active compounds read low 0.972 | S. cerevisiae deletion strains, locus YKL068W, active compounds read low 0.981 | S. cerevisiae deletion strains, locus YKL085W, strain MDH1 (second series), active compounds read low 0.986 | S. cerevisiae deletion strains, locus YKL085W, strain MDH1, active compounds read low 0.986 | S. cerevisiae deletion strains, locus YKL160W, strain elf1, active compounds read low 0.968 | S. cerevisiae deletion strains, locus YKL190W, strain CNB1, active compounds read low 1.01 | S. cerevisiae deletion strains, locus YKR001C, strain vps1, active compounds read low 0.989 | S. cerevisiae deletion strains, locus YKR026C, strain gcn3, active compounds read low 0.997 | S. cerevisiae deletion strains, locus YKR091W, strain srl3, active compounds read low 0.99 | S. cerevisiae deletion strains, locus YLL001W, strain dnm1, active compounds read low 0.941 | S. cerevisiae deletion strains, locus YLL026W, active compounds read low 0.996 | S. cerevisiae deletion strains, locus YLL041C, strain sdh2, active compounds read low 0.971 | S. cerevisiae deletion strains, locus YLR027C, strain aat2, active compounds read low 1 | S. cerevisiae deletion strains, locus YLR039C, strain RIC1, active compounds read low 1.01 | S. cerevisiae deletion strains, locus YLR058C, strain SHM2, active compounds read low 1 | S. cerevisiae deletion strains, locus YLR102C, strain apc9, active compounds read low 0.972 | S. cerevisiae deletion strains, locus YLR221C, strain rsa3, active compounds read low 1.06 | S. cerevisiae deletion strains, locus YLR258W, strain gsy2, active compounds read low 0.974 | S. cerevisiae deletion strains, locus YLR262C, strain YPT6 (second series), active compounds read low 1.03 | S. cerevisiae deletion strains, locus YLR262C, strain YPT6, active compounds read low 0.952 | S. cerevisiae deletion strains, locus YLR268W, strain sec22, active compounds read low 0.977 | S. cerevisiae deletion strains, locus YLR320W, strain mms22, active compounds read low 1.05 | S. cerevisiae deletion strains, locus YLR330W, strain CHS5, active compounds read low 1.01 | S. cerevisiae deletion strains, locus YLR342W, strain FKS1 (second series), active compounds read low 1.07 | S. cerevisiae deletion strains, locus YLR342W, strain FKS1, active compounds read low 1.01 | S. cerevisiae deletion strains, locus YLR357W, strain rsc2, active compounds read low 0.963 | S. cerevisiae deletion strains, locus YLR370C, strain arc18, active compounds read low 0.99 | S. cerevisiae deletion strains, locus YLR371W, strain rom2, active compounds read low 0.973 | S. cerevisiae deletion strains, locus YLR384C, strain iki3, active compounds read low 0.988 | S. cerevisiae deletion strains, locus YLR418C, strain cdc73, active compounds read low 1.02 | S. cerevisiae deletion strains, locus YML016C, strain PPZ1, active compounds read low 0.992 | S. cerevisiae deletion strains, locus YML032C, strain rad52, active compounds read low 1.01 | S. cerevisiae deletion strains, locus YML120C, strain ndi1, active compounds read low 0.979 | S. cerevisiae deletion strains, locus YML124C, strain tub3, active compounds read low 0.988 | S. cerevisiae deletion strains, locus YMR058W, strain fet3, active compounds read low 0.984 | S. cerevisiae deletion strains, locus YMR078C, strain ctf18, active compounds read low 0.974 | S. cerevisiae deletion strains, locus YMR125W, strain sto1, active compounds read low 0.967 | S. cerevisiae deletion strains, locus YMR129W, active compounds read low 1 | S. cerevisiae deletion strains, locus YMR205C, strain PFK2, active compounds read low 0.965 | S. cerevisiae deletion strains, locus YMR223W, strain ubp8, active compounds read low 0.989 | S. cerevisiae deletion strains, locus YMR231W, strain pep5, active compounds read low 1 | S. cerevisiae deletion strains, locus YMR263W, strain SAP30, active compounds read low 0.99 and 1 | S. cerevisiae deletion strains, locus YMR307W, strain GAS1, active compounds read low 1.16 | S. cerevisiae deletion strains, locus YNL067W, strain RPL9B, active compounds read low 0.975 | S. cerevisiae deletion strains, locus YNL071W, strain lat1, active compounds read low 0.998 | S. cerevisiae deletion strains, locus YNL128W, strain TEP1, active compounds read low 1 | S. cerevisiae deletion strains, locus YNL153C, strain GIM3, active compounds read low 1 | S. cerevisiae deletion strains, locus YNL175C, strain NOP13, active compounds read low 0.989 | S. cerevisiae deletion strains, locus YNL197C, strain WHI3, active compounds read low 0.956 | S. cerevisiae deletion strains, locus YNL209W, strain ssb2, active compounds read low 0.987 | S. cerevisiae deletion strains, locus YNL224C, strain SQS1, active compounds read low 0.981 | S. cerevisiae deletion strains, locus YNL233W, strain BNI4, active compounds read low 1.01 | S. cerevisiae deletion strains, locus YNL248C, strain rpa49, active compounds read low 1.02 | S. cerevisiae deletion strains, locus YNL250W, strain rad50, active compounds read low 0.945 | S. cerevisiae deletion strains, locus YNL271C, strain bni1, active compounds read low 0.984 | S. cerevisiae deletion strains, locus YNL298W, strain CLA4, active compounds read low 0.995 | S. cerevisiae deletion strains, locus YNL307C, strain MCK1, active compounds read low 0.977 | S. cerevisiae deletion strains, locus YNL322C, strain KRE1 (second series), active compounds read low 0.976 | S. cerevisiae deletion strains, locus YNL322C, strain KRE1, active compounds read low 0.998 and 1.01 | S. cerevisiae deletion strains, locus YNR049C, strain mso1, active compounds read low 0.987 | S. cerevisiae deletion strains, locus YNR052C, strain pop2, active compounds read low 0.991 | S. cerevisiae deletion strains, locus YOL006C, strain TOP1, active compounds read low 0.981 | S. cerevisiae deletion strains, locus YOL012C, strain htz1 0.761 | S. cerevisiae deletion strains, locus YOL147C, strain pex11, active compounds read low 0.998 | S. cerevisiae deletion strains, locus YOR001W, strain rrp6, active compounds read low 1.01 | S. cerevisiae deletion strains, locus YOR061W, strain CKA2, active compounds read low 0.99 | S. cerevisiae deletion strains, locus YOR069W, strain VPS5, active compounds read low 0.992 | S. cerevisiae deletion strains, locus YOR070C, strain gyp1, active compounds read low 0.997 | S. cerevisiae deletion strains, locus YOR080W, strain dia2, active compounds read low 1.01 | S. cerevisiae deletion strains, locus YOR083W, strain WHI5 (second series), active compounds read low 1 | S. cerevisiae deletion strains, locus YOR083W, strain WHI5, active compounds read low 0.967 | S. cerevisiae deletion strains, locus YOR106W, strain vam3, active compounds read low 0.94 | S. cerevisiae deletion strains, locus YOR136W, strain idh2, active compounds read low 0.994 | S. cerevisiae deletion strains, locus YOR144C, strain elg1, active compounds read low 1 | S. cerevisiae deletion strains, locus YOR184W, strain ser1, active compounds read low 0.99 | S. cerevisiae deletion strains, locus YOR265W, strain rbl2, active compounds read low 0.989 | S. cerevisiae deletion strains, locus YOR270C, strain vph1, active compounds read low 1.05 | S. cerevisiae deletion strains, locus YOR290C, strain snf2, active compounds read low 0.933 | S. cerevisiae deletion strains, locus YOR316C, strain cot1, active compounds read low 0.986 | S. cerevisiae deletion strains, locus YPL051W, strain arl3, active compounds read low 1 | S. cerevisiae deletion strains, locus YPL055C, strain LGE1, active compounds read low 1.02 and 0.989 | S. cerevisiae deletion strains, locus YPL078C, strain atp4, active compounds read low 0.955 | S. cerevisiae deletion strains, locus YPL106C, strain sse1, active compounds read low 0.956 | S. cerevisiae deletion strains, locus YPL240C, strain hsp82, active compounds read low 0.992 | S. cerevisiae deletion strains, locus YPL241C, strain CIN2, active compounds read low 1.01 | S. cerevisiae deletion strains, locus YPR119W, strain clb2, active compounds read low 0.987 | S. cerevisiae deletion strains, locus YPR141C, strain kar3, active compounds read low 0.98 | S. cerevisiae deletion strains, locus YPR163C, strain tif3, active compounds read low 1 | S. cerevisiae deletion strains, locus YPR167C, strain met16, active compounds read low 0.989 | S. cerevisiae deletion strains, strain wtn01, active compounds read low 0.965 | S. cerevisiae strains, strain wild type, active compounds read low 1.01
